From PubChem BioAssay (NCI)
This is part of a sample that, as a whole, favours compounds with a hit. Of some 79,000 tested, about 15% had one in any assay. The source made the active and inactive calls. No stated cut-off is given here; in the data, active means growth inhibition above about 70%; inactive means the rest.

Columns and labels:
[1] = NCI Yeast Anticancer Drug Screen. Data for the mlh1 rad18 strain (AID 175); settings: S. cerevisiae mlh1 rad18 strain growth inhibition, stronger effect = higher value
Summary of the method: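 Vehicle-treated cultures served as the reference for growth inhibition in a yeast strain carrying DNA damage repair alterations exposed to each compound.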

[2] = NCI Yeast Anticancer Drug Screen. Data for the wt1 strain (AID 149);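 further: 0% = growth of vehicle-treated wt1 cultures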; settings: S. cerevisiae wt1 strain (SPY 50644) growth inhibition, stronger effect = higher value
Summary of the method: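 Vehicle-normalised growth inhibition; strain wt1; compound exposure.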

[3] = NCI Yeast Anticancer Drug Screen. Data for the rad50EPP+ strain (AID 151);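 further: 0% = growth of vehicle-treated control cultures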; settings: S. cerevisiae rad50 mutant strain, stronger effect = higher value
Summary of the method: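 In this screen, rad50EPP+ yeast were exposed to compounds. Growth inhibition was scored against vehicle-treated controls.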

[4] = NCI Yeast Anticancer Drug Screen. Data for the rad50 strain (AID 155);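 further: 0% = growth of vehicle-only cultures of the same strain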; settings: S. cerevisiae rad50 strain growth inhibition, stronger effect = higher value
Summary of the method: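 A DNA repair-deficient yeast mutant serves as the test organism; compound-induced growth inhibition is calculated against vehicle-treated cells.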

[5] = NCI Yeast Anticancer Drug Screen. Data for the mec2-1 strain (AID 157); settings: S. cerevisiae mec2-1 strain, stronger effect = higher value
Summary of the method: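 Vehicle-treated cultures served as reference for growth inhibition of compound-exposed mec2-1 yeast.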

[6] = NCI Yeast Anticancer Drug Screen. Data for the rad14 strain (AID 159);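 further: 0% = growth of vehicle-treated control cultures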; settings: S. cerevisiae rad14 strain growth inhibition, stronger effect = higher value
Summary of the method: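 Vehicle-treated cultures served as the baseline for growth inhibition of a DNA repair-mutant yeast strain exposed to each compound.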

[7] = NCI Yeast Anticancer Drug Screen. Data for the sgs1 mgt1 strain (AID 161);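 further: 0% = growth of cultures given vehicle only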; settings: S. cerevisiae sgs1 mgt1 strain, stronger effect = higher value
Summary of the method: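 Inhibition of yeast growth, normalised to vehicle-treated controls, is reported for a strain bearing genetic alterations in DNA damage repair.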

[8] = NCI Yeast Anticancer Drug Screen. Data for the CLN2oe strain (AID 163);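 further: 0% = growth of vehicle-only control cultures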; settings: S. cerevisiae CLN2oe strain, stronger effect = higher value
Summary of the method: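 Inhibition relative to vehicle-treated yeast is reported. Cells: strain with genetic alteration in cell-cycle control, grown with compound.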

[9] = NCI Yeast Anticancer Drug Screen. Data for the cln2 rad14 strain (AID 165);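 further: 0% = growth equal to vehicle treated cultures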; settings: S. cerevisiae cln2 rad14 strain, stronger effect = higher value
Summary of the method: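 Each compound was tested on cln2 rad14 yeast. Inhibition of growth was calculated against vehicle-exposed controls.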

[10] = NCI Yeast Anticancer Drug Screen. Data for the bub3 strain (AID 167); settings: S. cerevisiae bub3 mutant strain, stronger effect = higher value
Summary of the method: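 Inhibition values come from growth of compound-treated mutant yeast normalised to vehicle-treated controls.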

[11] = NCI Yeast Anticancer Drug Screen. Data for the mlh1 strain (AID 171);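 further: 0% = growth of vehicle-treated control cultures of the same strain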; settings: S. cerevisiae mlh1 strain growth inhibition, stronger effect = higher value
Summary of the method: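 Vehicle-normalised growth inhibition of a repair- or checkpoint-altered yeast strain following compound treatment.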

[12] = NCI Yeast Anticancer Drug Screen. Data for the sgs1 strain (AID 173);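 further: 0% = growth of vehicle-only control cultures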; settings: S. cerevisiae sgs1 mutant, stronger effect = higher value
Summary of the method: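 Screen format: yeast with repair or checkpoint alterations, compound exposure, growth read relative to vehicle.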

[13] = NCI Yeast Anticancer Drug Screen. Data for the rad18 strain (AID 177); settings: S. cerevisiae rad18 mutant growth inhibition, stronger effect = higher value
Summary of the method: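 Test articles were incubated with altered yeast defective in DNA damage repair. Results are given as inhibition of growth versus vehicle.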

[14] = NCI Yeast Anticancer Drug Screen. Data for the mgt1 strain (AID 153); settings: S. cerevisiae mgt1 mutant growth inhibition, stronger effect = higher value
Summary of the method: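 mgt1 strain exposed; growth vs vehicle control recorded as inhibition.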

[15] = NCI Yeast Anticancer Drug Screen. Data for the wt2 strain (AID 169);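 further: 0% = growth of vehicle-treated yeast cultures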; settings: S. cerevisiae wt2 strain growth inhibition, stronger effect = higher value
Summary of the method: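 Inhibition of yeast growth was determined after compound treatment, normalised to controls receiving only vehicle.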

[16] = at 5.0 µM (retest, dose inferred, filed as 0.5)
[17] = at 50.0 µM (retest, dose inferred, filed as 5.0)

Measured: growth inhibition

COc1ccc2c(C)cc(N/N=C/c3sccc3C)nc2c1
inactive: [1]; [16] 27%
active: [1]; [17] 94% | [1]; at 50.0 µM 76.3%

COc1ccc2nc(N/N=C/c3sccc3C)cc(C)c2c1
active: [2]; at 33.0 µM 96% | [2]; at 100.0 µM 95% | [3]; at 100.0 µM 76% | [4]; at 33.0 µM 94% | [4]; at 50.0 µM 85.5% | [4]; at 100.0 µM 94% | [5]; at 33.0 µM 96% | [5]; at 50.0 µM 87.5% | [5]; at 100.0 µM 95% | [6]; at 33.0 µM 97% | [6]; at 100.0 µM 90% | [7]; [16] 96% | [7]; [17] 96% | [7]; at 50.0 µM 84.1% | [8]; at 33.0 µM 96% | [8]; at 100.0 µM 94% | [9]; [16] 95% | [9]; [17] 95% | [9]; at 50.0 µM 81% | [10]; [16] 96% | [10]; at 33.0 µM 98% | [10]; [17] 98% | [10]; at 50.0 µM 86% | [10]; at 100.0 µM 96% | [11]; at 33.0 µM 97% | [11]; at 100.0 µM 92% | [12]; at 33.0 µM 98% | [12]; at 100.0 µM 95% | [1]; [17] 83% | [1]; at 50.0 µM 87.8% | [13]; at 33.0 µM 98% | [13]; at 100.0 µM 96%
inactive: [2]; at 1.2 µM -39% | [2]; at 3.7 µM -32% | [2]; at 11.0 µM -6% | [3]; at 1.2 µM -18% | [3]; at 3.7 µM -19% | [3]; at 11.0 µM -21% | [3]; at 33.0 µM 15% | [4]; at 1.2 µM -22% | [4]; at 3.7 µM -27% | [4]; [16] 4% | [4]; at 11.0 µM -12% | [4]; [17] 68% | [5]; at 1.2 µM -13% | [5]; at 3.7 µM 4% | [5]; [16] -10% | [5]; at 11.0 µM 12% | [5]; [17] 56% | [6]; at 1.2 µM -50% | [6]; at 3.7 µM -19% | [6]; at 11.0 µM -21% | [8]; at 1.2 µM -2% | [8]; at 3.7 µM -6% | [8]; at 11.0 µM -1% | [10]; at 1.2 µM 12% | [10]; at 3.7 µM 14% | [10]; at 11.0 µM 38% | [11]; at 1.2 µM 8% | [11]; at 3.7 µM -3% | [11]; at 11.0 µM 35% | [12]; at 1.2 µM -30% | [12]; at 3.7 µM -45% | [12]; at 11.0 µM -16% | [1]; [16] -5% | [13]; at 1.2 µM 5% | [13]; at 3.7 µM 16% | [13]; at 11.0 µM 8%

Cc1cccc[c]1[Sn]([Cl])([S]/C(C#N)=N/N=C/c1ccc(N(C)C)cc1)[c]1ccccc1C
inactive: [2]; at 1.2 µM -4% | [2]; at 3.7 µM -3% | [2]; at 11.0 µM -8% | [2]; at 33.0 µM 35% | [2]; at 100.0 µM 48% | [3]; at 1.2 µM 0% | [3]; at 3.7 µM -1% | [3]; at 11.0 µM 0% | [3]; at 33.0 µM 12% | [3]; at 100.0 µM 13% | [14]; at 1.2 µM -3% | [14]; at 3.7 µM -6% | [14]; at 11.0 µM -8% | [14]; at 33.0 µM 37% | [4]; at 1.2 µM -3% | [4]; at 3.7 µM -1% | [4]; [16] 40% | [4]; at 11.0 µM 12% | [4]; at 33.0 µM 67% | [6]; at 1.2 µM -1% | [6]; at 3.7 µM 3% | [6]; at 11.0 µM 11% | [6]; at 33.0 µM 58% | [7]; [16] 37% | [8]; at 1.2 µM 0% | [8]; at 3.7 µM 0% | [8]; at 11.0 µM 2% | [8]; at 33.0 µM 53% | [9]; [16] 25% | [10]; at 1.2 µM -8% | [10]; at 3.7 µM -6% | [10]; [16] 34% | [10]; at 11.0 µM 0% | [10]; at 33.0 µM 46% | [11]; at 1.2 µM 3% | [11]; at 3.7 µM -5% | [11]; at 11.0 µM -4% | [11]; at 33.0 µM 35% | [1]; [16] 47% | [13]; at 1.2 µM 0% | [13]; at 3.7 µM -2% | [13]; at 11.0 µM 10% | [13]; at 33.0 µM 61%
active: [14]; at 100.0 µM 91% | [4]; [17] 89% | [4]; at 50.0 µM 97.4% | [4]; at 100.0 µM 94% | [6]; at 100.0 µM 93% | [7]; [17] 92% | [7]; at 50.0 µM 98.3% | [8]; at 100.0 µM 94% | [9]; [17] 89% | [9]; at 50.0 µM 97.1% | [10]; [17] 92% | [10]; at 50.0 µM 97.2% | [10]; at 100.0 µM 89% | [11]; at 100.0 µM 90% | [1]; [17] 86% | [1]; at 50.0 µM 98.4% | [13]; at 100.0 µM 92%

O=C(CSS(=O)(=O)O)c1ccccc1
active: [3]; at 100.0 µM 91% | [10]; [17] 76% | [1]; [17] 89% | [13]; at 33.0 µM 84% | [13]; at 100.0 µM 89%
inactive: [2]; at 1.2 µM 0% | [2]; at 3.7 µM 5% | [2]; at 11.0 µM 2% | [2]; at 33.0 µM 5% | [2]; at 100.0 µM 12% | [3]; at 1.2 µM -4% | [3]; at 3.7 µM -9% | [3]; at 11.0 µM 11% | [3]; at 33.0 µM 67% | [14]; at 1.2 µM -1% | [14]; at 3.7 µM -3% | [14]; at 11.0 µM -1% | [14]; at 33.0 µM 2% | [14]; at 100.0 µM 7% | [5]; at 1.2 µM -4% | [5]; at 3.7 µM -5% | [5]; [16] -15% | [5]; at 11.0 µM 0% | [5]; at 33.0 µM 9% | [5]; [17] -6% | [5]; at 50.0 µM 19.9% | [5]; at 100.0 µM 24% | [6]; at 1.2 µM 2% | [6]; at 3.7 µM 3% | [6]; at 11.0 µM 5% | [6]; at 33.0 µM 9% | [6]; at 100.0 µM 19% | [7]; [16] -9% | [7]; [17] 69% | [7]; at 50.0 µM 35.3% | [8]; at 1.2 µM -5% | [8]; at 3.7 µM -14% | [8]; at 11.0 µM -11% | [8]; at 33.0 µM 2% | [8]; at 100.0 µM 28% | [9]; [16] 6% | [9]; [17] 15% | [9]; at 50.0 µM 18.2% | [10]; at 1.2 µM 0% | [10]; at 3.7 µM -5% | [10]; [16] -17% | [10]; at 11.0 µM -1% | [10]; at 33.0 µM 18% | [10]; at 50.0 µM 34.5% | [10]; at 100.0 µM 47% | [15]; at 1.2 µM -2% | [15]; at 3.7 µM -1% | [15]; at 11.0 µM 1% | [15]; at 33.0 µM 6% | [15]; at 100.0 µM 15% | [11]; at 1.2 µM -4% | [11]; at 3.7 µM 1% | [11]; at 11.0 µM 3% | [11]; at 33.0 µM 12% | [11]; at 100.0 µM 24% | [12]; at 1.2 µM 0% | [12]; at 3.7 µM 2% | [12]; at 11.0 µM 13% | [12]; at 33.0 µM 29% | [12]; at 100.0 µM 51% | [1]; [16] 31% | [1]; at 50.0 µM 35% | [13]; at 1.2 µM 5% | [13]; at 3.7 µM 20% | [13]; at 11.0 µM 62%
